ChEMBL document CHEMBL1961873, “Compounds: GSK PKIS; Assays: Nanosyn kinase panel” (2012)

Key:
[1] = target: Serine/threonine-protein kinase MRCK alpha (Homo sapiens) (UniProt Q5VT25); conditions: at 0.1 µM
[2] = target: Serine/threonine-protein kinase MRCK alpha (Homo sapiens) (UniProt Q5VT25); conditions: at 1 µM
[3] = target: Serine/threonine-protein kinase MRCK beta (Homo sapiens) (UniProt Q9Y5S2); conditions: at 0.1 µM
[4] = target: Serine/threonine-protein kinase MRCK beta (Homo sapiens) (UniProt Q9Y5S2); conditions: at 1 µM
[5] = target: Ribosomal protein S6 kinase alpha-5 (Homo sapiens) (UniProt O75582); conditions: at 0.1 µM
Sequence of Ribosomal protein S6 kinase alpha-5 (Homo sapiens) (O75582 whole entry, looked up): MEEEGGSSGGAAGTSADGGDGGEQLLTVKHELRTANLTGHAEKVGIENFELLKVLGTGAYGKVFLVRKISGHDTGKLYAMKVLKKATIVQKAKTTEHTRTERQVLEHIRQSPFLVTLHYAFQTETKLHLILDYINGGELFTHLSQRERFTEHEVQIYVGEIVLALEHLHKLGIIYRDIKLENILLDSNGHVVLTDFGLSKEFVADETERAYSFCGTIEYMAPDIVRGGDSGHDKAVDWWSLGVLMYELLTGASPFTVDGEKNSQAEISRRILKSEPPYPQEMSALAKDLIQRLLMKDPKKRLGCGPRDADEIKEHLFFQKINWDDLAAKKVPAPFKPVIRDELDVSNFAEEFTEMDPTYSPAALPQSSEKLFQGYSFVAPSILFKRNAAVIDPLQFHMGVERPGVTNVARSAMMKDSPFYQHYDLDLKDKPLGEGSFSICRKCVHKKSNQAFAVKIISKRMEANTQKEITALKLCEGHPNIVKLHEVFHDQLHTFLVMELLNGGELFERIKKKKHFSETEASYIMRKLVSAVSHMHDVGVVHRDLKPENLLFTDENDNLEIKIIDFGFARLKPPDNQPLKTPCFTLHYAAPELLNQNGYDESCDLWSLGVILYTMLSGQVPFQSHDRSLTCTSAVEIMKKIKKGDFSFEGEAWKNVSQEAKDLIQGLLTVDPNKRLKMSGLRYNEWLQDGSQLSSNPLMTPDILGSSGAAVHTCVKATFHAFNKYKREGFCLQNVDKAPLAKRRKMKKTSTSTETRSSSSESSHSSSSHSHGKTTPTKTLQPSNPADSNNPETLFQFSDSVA

[6] = target: Ribosomal protein S6 kinase alpha-5 (Homo sapiens) (UniProt O75582); conditions: at 1 µM
[7] = target: Ribosomal protein S6 kinase alpha-4 (Homo sapiens) (UniProt O75676); conditions: at 0.1 µM
Sequence of Ribosomal protein S6 kinase alpha-4 (Homo sapiens) (O75676 whole entry, looked up): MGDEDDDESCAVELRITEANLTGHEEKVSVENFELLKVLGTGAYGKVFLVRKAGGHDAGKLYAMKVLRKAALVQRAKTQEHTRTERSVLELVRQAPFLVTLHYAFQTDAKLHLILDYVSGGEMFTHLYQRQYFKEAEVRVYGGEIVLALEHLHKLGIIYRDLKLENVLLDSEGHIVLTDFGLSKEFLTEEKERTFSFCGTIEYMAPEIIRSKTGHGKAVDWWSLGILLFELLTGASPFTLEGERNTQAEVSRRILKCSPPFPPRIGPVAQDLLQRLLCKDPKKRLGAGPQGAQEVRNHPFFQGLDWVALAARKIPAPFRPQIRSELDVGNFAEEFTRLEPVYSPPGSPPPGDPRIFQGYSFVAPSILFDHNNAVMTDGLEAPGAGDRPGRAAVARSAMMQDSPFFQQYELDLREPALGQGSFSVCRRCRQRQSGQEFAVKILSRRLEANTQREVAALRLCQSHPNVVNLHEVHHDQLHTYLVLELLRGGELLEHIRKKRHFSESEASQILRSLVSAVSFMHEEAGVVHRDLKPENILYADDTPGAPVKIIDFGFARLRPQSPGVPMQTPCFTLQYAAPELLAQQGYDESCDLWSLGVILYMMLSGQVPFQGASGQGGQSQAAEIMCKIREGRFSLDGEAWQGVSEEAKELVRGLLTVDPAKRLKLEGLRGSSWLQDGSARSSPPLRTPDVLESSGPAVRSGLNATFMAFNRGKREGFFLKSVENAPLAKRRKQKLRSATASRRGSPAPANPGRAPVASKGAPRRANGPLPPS

[8] = target: Ribosomal protein S6 kinase alpha-4 (Homo sapiens) (UniProt O75676); conditions: at 1 µM
[9] = target: Ribosomal protein S6 kinase beta-1 (Homo sapiens) (UniProt P23443); conditions: at 0.1 µM
Sequence of Ribosomal protein S6 kinase beta-1 (Homo sapiens) (P23443 whole entry, looked up): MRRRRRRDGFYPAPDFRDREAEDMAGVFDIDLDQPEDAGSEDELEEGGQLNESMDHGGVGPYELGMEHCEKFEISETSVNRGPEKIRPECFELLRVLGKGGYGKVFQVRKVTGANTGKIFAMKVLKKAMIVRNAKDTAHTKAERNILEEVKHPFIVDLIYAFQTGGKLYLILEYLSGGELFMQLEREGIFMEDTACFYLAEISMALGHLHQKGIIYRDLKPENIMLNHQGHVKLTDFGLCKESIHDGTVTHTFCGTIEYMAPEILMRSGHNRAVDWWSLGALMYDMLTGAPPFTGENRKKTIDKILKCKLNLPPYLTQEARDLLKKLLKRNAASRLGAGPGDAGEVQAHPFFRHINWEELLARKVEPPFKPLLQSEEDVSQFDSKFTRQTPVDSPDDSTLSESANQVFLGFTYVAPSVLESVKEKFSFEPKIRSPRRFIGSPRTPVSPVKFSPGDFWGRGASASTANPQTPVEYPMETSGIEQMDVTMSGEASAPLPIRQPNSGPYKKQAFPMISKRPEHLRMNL

[10] = target: Ribosomal protein S6 kinase beta-1 (Homo sapiens) (UniProt P23443); conditions: at 1 µM
[11] = target: T1, 3-phosphoinositide-dependent protein kinase 1 (Homo sapiens) (UniProt O15530); conditions: at 0.1 µM;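 also: values are mean inhibition of PDK1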
T1 sequence (whole entry): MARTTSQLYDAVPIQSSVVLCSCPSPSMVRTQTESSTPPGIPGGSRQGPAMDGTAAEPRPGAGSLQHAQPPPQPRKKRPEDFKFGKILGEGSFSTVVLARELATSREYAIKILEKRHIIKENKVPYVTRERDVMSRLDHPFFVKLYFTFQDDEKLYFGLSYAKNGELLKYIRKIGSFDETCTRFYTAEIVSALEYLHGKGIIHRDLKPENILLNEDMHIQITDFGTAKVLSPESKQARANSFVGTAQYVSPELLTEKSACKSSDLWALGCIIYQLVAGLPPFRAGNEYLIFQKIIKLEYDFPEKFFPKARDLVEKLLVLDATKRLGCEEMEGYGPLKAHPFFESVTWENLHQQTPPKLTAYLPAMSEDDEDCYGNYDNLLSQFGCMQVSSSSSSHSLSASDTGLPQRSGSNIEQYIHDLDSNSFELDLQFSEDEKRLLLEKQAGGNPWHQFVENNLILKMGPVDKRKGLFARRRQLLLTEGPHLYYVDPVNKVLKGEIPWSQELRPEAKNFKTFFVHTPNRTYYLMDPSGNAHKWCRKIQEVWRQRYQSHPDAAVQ

[12] = target: cAMP-dependent protein kinase catalytic subunit alpha (Homo sapiens) (UniProt P17612); conditions: at 0.1 µM
[13] = target: cAMP-dependent protein kinase catalytic subunit alpha (Homo sapiens) (UniProt P17612); conditions: at 1 µM
[14] = target: Protein kinase C alpha type (Homo sapiens) (UniProt P17252); conditions: at 0.1 µM
[15] = target: Protein kinase C alpha type (Homo sapiens) (UniProt P17252); conditions: at 1 µM
[16] = target: Protein kinase C beta type (Homo sapiens) (UniProt P05771); conditions: at 0.1 µM
[17] = target: Protein kinase C beta type (Homo sapiens) (UniProt P05771); conditions: at 1 µM
[18] = target: Protein kinase C eta type (Homo sapiens) (UniProt P24723); conditions: at 0.1 µM
[19] = target: Protein kinase C eta type (Homo sapiens) (UniProt P24723); conditions: at 1 µM
[20] = target: Protein kinase C gamma type (Homo sapiens) (UniProt P05129); conditions: at 0.1 µM;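 also: values are mean percent inhibition of PKC gamma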

Sequence of Serine/threonine-protein kinase MRCK alpha (Homo sapiens) (Q5VT25 whole entry): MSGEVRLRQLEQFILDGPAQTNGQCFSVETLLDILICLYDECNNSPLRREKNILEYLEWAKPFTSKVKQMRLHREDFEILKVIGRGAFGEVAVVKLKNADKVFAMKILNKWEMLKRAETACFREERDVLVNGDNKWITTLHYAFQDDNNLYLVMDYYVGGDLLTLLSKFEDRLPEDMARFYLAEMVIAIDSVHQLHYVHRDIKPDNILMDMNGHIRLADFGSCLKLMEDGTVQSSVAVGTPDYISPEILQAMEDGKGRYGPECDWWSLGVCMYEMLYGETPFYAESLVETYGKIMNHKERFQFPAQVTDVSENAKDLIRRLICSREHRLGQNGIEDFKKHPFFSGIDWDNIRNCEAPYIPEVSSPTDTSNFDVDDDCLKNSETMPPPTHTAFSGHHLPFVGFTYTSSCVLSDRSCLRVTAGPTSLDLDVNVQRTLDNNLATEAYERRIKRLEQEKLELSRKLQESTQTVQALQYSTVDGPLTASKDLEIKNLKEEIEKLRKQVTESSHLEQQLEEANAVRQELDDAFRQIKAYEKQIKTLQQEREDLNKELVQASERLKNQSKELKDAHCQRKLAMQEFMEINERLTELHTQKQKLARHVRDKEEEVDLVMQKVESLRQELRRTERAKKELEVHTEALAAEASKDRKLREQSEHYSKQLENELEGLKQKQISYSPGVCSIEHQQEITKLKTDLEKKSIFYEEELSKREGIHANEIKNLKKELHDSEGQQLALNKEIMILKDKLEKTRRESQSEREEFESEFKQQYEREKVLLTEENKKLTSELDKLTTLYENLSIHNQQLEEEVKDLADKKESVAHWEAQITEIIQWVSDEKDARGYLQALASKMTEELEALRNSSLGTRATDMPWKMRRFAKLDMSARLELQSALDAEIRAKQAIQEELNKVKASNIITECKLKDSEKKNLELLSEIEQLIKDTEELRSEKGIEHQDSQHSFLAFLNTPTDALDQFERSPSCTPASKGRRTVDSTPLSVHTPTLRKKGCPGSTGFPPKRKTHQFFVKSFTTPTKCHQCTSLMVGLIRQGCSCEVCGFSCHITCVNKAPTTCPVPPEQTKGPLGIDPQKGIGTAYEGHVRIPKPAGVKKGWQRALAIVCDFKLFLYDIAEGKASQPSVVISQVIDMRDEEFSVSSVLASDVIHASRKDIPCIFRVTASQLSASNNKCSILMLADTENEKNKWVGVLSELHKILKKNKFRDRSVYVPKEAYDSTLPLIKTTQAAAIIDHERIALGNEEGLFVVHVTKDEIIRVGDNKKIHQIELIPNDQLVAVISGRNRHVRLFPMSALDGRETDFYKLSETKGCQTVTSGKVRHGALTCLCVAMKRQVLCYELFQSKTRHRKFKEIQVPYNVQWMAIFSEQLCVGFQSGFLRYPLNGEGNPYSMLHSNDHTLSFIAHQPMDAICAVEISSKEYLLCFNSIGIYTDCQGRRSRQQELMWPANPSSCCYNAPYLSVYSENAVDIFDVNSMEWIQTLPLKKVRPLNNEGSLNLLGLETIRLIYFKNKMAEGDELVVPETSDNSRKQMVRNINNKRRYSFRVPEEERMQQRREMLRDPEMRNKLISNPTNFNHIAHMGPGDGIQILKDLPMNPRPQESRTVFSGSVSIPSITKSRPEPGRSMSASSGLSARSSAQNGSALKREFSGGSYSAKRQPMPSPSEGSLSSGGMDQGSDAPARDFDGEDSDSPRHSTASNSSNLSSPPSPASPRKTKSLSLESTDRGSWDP

SMILES: O=C1NC(=O)C(c2cccc(Cl)c2)=C1Nc1ccc(O)c(Cl)c1
- inhibition [1]: 0.28%
- inhibition [2]: 3.73%
- inhibition [3]: 1.27%
- inhibition [4]: 2.02%
- inhibition [5]: 0.69%
- inhibition [6]: 2.04%
- inhibition [7]: 0.07%
- inhibition [8]: 3.61%
- inhibition [9]: 0.45%
- inhibition [10]: 0.8%
- inhibition [11]: 0.43%
- inhibition [12]: 1.25%
- inhibition [13]: 1.73%
- inhibition [14]: 3.2%
- inhibition [15]: 6.33%
- inhibition [16]: 0.44%
- inhibition [17]: 4.94%
- inhibition [18]: 1.88%
- inhibition [19]: 2.97%
- inhibition [20]: -4.59%

SMILES: Cc1nn(C)c2cc(N(C)c3ccnc(Nc4cccc(S(N)(=O)=O)c4)n3)ccc12
- inhibition [1]: -1.1%
- inhibition [2]: 2.42%
- inhibition [3]: 1.01%
- inhibition [4]: 3.81%
- inhibition [5]: 10.5%
- inhibition [6]: 11.1%
- inhibition [7]: 4.88%
- inhibition [8]: 6.94%
- inhibition [9]: 2.3%
- inhibition [10]: 2.85%
- inhibition [11]: 1.33%
- inhibition [12]: 2.03%
- inhibition [13]: 6.18%
- inhibition [14]: 1%
- inhibition [15]: 6.39%
- inhibition [16]: 1.44%
- inhibition [17]: 6%
- inhibition [18]: 4.55%
- inhibition [19]: 2.34%
- inhibition [20]: 4.1%

SMILES: COc1cc(C)c(NC(=O)CN(C)C)cc1Nc1nc(Nc2cccc(F)c2C(N)=O)c2cc[nH]c2n1
- inhibition [1]: -0.22%
- inhibition [2]: 2.53%
- inhibition [3]: -0.26%
- inhibition [4]: 1.65%
- inhibition [5]: 1.58%
- inhibition [6]: 0.97%
- inhibition [7]: -0.16%
- inhibition [8]: 2.07%
- inhibition [9]: 2.03%
- inhibition [10]: 3.01%
- inhibition [11]: 2.96%
- inhibition [12]: 1.08%
- inhibition [13]: -0.43%
- inhibition [14]: 1.34%
- inhibition [15]: 5.42%
- inhibition [16]: -0.18%
- inhibition [17]: -0.1%
- inhibition [18]: 1.08%
- inhibition [19]: 1.46%
- inhibition [20]: 3.92%

SMILES: O=C1Nc2ccc(C(=O)c3ccco3)cc2C1=Cc1cc(Cl)c(O)c(Cl)c1
- inhibition [1]: -0.25%
- inhibition [2]: 1.33%
- inhibition [3]: -0.3%
- inhibition [4]: 1.6%
- inhibition [5]: 2.41%
- inhibition [6]: 5.05%
- inhibition [7]: 0.41%
- inhibition [8]: 4.81%
- inhibition [9]: 0.47%
- inhibition [10]: 3.14%
- inhibition [11]: 3.22%
- inhibition [12]: 1.97%
- inhibition [13]: 4.78%
- inhibition [14]: 1.38%
- inhibition [15]: 3.32%
- inhibition [16]: -0.57%
- inhibition [17]: 1.37%
- inhibition [18]: 4.29%
- inhibition [19]: 7.64%
- inhibition [20]: 1.31%

SMILES: CNC(=O)c1cncc(/C=C/c2c(Cl)cccc2Cl)c1
- inhibition [1]: 4.22%
- inhibition [2]: 1.78%
- inhibition [3]: 0.12%
- inhibition [4]: 0.52%
- inhibition [5]: 0.58%
- inhibition [6]: 1.1%
- inhibition [7]: 2.15%
- inhibition [8]: 3.75%
- inhibition [9]: 1.85%
- inhibition [10]: 2.12%
- inhibition [11]: 0.01%
- inhibition [12]: -1.08%
- inhibition [13]: -1.47%
- inhibition [14]: -3.64%
- inhibition [15]: -2.28%
- inhibition [16]: 0.07%
- inhibition [17]: 0.23%
- inhibition [18]: 3.81%
- inhibition [19]: 5.49%
- inhibition [20]: 0.61%

SMILES: Cn1cc(C=C2C(=O)Nc3cccnc32)c2ccccc21
- inhibition [1]: 0.96%
- inhibition [2]: 0.55%
- inhibition [3]: 1.17%
- inhibition [4]: 0.99%
- inhibition [5]: 2.12%
- inhibition [6]: 3.29%
- inhibition [7]: 2.56%
- inhibition [8]: 10.1%
- inhibition [9]: 1.61%
- inhibition [10]: 3.78%
- inhibition [11]: 0.63%
- inhibition [12]: 0.99%
- inhibition [13]: 1.46%
- inhibition [14]: 1%
- inhibition [15]: 1.29%
- inhibition [16]: -0.06%
- inhibition [17]: -1.44%
- inhibition [18]: 2.86%
- inhibition [19]: -0.57%
- inhibition [20]: -1.77%

SMILES: CCn1c(-c2nonc2N)nc2cncc(C(=O)N3CCNCC3)c21
- inhibition [1]: 5.33%
- inhibition [2]: 7.84%
- inhibition [3]: 0.36%
- inhibition [4]: 3.02%
- inhibition [5]: 5.57%
- inhibition [6]: 7.4%
- inhibition [7]: 3.28%
- inhibition [8]: 4.71%
- inhibition [9]: 2.87%
- inhibition [10]: 4.44%
- inhibition [11]: 2.8%
- inhibition [12]: 4.17%
- inhibition [13]: 8.74%
- inhibition [14]: 0.92%
- inhibition [15]: 1.73%
- inhibition [16]: 2.12%
- inhibition [17]: 4.3%
- inhibition [18]: 6.14%
- inhibition [19]: 4.16%
- inhibition [20]: 1.3%

SMILES: COc1ccc(COc2ccc(Cc3cnc(N)nc3N)cc2OC)cc1
- inhibition [1]: 1.99%
- inhibition [2]: -0.63%
- inhibition [3]: 3.11%
- inhibition [4]: 3.93%
- inhibition [5]: 8.75%
- inhibition [6]: 5.97%
- inhibition [7]: 1.99%
- inhibition [8]: 1.84%
- inhibition [9]: 1.54%
- inhibition [10]: 0.73%
- inhibition [11]: 1.69%
- inhibition [12]: 4.69%
- inhibition [13]: 1.52%
- inhibition [14]: 1.05%
- inhibition [15]: 1.13%
- inhibition [16]: 3.26%
- inhibition [17]: 2.56%
- inhibition [18]: 1.31%
- inhibition [19]: -0.03%
- inhibition [20]: 2.11%

SMILES: Nc1nc(-c2ccccn2)c(-c2ccc3ncccc3n2)s1
- inhibition [1]: 0.29%
- inhibition [2]: -0.21%
- inhibition [3]: -1.45%
- inhibition [4]: 0.91%
- inhibition [5]: 2.65%
- inhibition [6]: 4.51%
- inhibition [7]: 1.3%
- inhibition [8]: 3.24%
- inhibition [9]: 0.7%
- inhibition [10]: 1.17%
- inhibition [11]: 1.75%
- inhibition [12]: 1.32%
- inhibition [13]: 1.89%
- inhibition [14]: 1.07%
- inhibition [15]: 1.65%
- inhibition [16]: 0.07%
- inhibition [17]: 1.26%
- inhibition [18]: 5.03%
- inhibition [19]: 2.77%
- inhibition [20]: 1.52%

SMILES: COc1ccc(-c2ccncc2)cc1C(N)=O
- inhibition [1]: 3.16%
- inhibition [2]: 6.38%
- inhibition [3]: -0.49%
- inhibition [4]: 2.83%
- inhibition [5]: 9.33%
- inhibition [6]: 10.5%
- inhibition [7]: 2.85%
- inhibition [8]: 5.28%
- inhibition [9]: 1.79%
- inhibition [10]: 4.79%
- inhibition [11]: 1.13%
- inhibition [12]: 2.54%
- inhibition [13]: 3.05%
- inhibition [14]: 1.07%
- inhibition [15]: 1.9%
- inhibition [16]: -0.74%
- inhibition [17]: 0.96%
- inhibition [18]: 3.72%
- inhibition [19]: 6.14%
- inhibition [20]: 2.34%

SMILES: Cc1ccc(C(=O)NC2CCCCC2)cc1-c1ccc(C(=O)NCC2CC2)cc1
- inhibition [1]: 1.04%
- inhibition [2]: 0.21%
- inhibition [3]: 1.37%
- inhibition [4]: 1.51%
- inhibition [5]: 2.76%
- inhibition [6]: 3.23%
- inhibition [7]: 1.19%
- inhibition [8]: 2.43%
- inhibition [9]: -0.26%
- inhibition [10]: 0.99%
- inhibition [11]: 3.8%
- inhibition [12]: 3.21%
- inhibition [13]: 1.86%
- inhibition [14]: 0.96%
- inhibition [15]: 2.17%
- inhibition [16]: 1.17%
- inhibition [17]: 1.93%
- inhibition [18]: 3.2%
- inhibition [19]: -0.62%
- inhibition [20]: 3.68%

SMILES: Nc1ncnc2occ(-c3ccc(NC(=O)Nc4cc(C(F)(F)F)cc(C(F)(F)F)c4)cc3)c12
- inhibition [1]: -0.38%
- inhibition [2]: -1.97%
- inhibition [3]: 0.11%
- inhibition [4]: 1.52%
- inhibition [5]: 3.6%
- inhibition [6]: 25.2%
- inhibition [7]: -0.06%
- inhibition [8]: 20.1%
- inhibition [9]: 17%
- inhibition [10]: 65.8%
- inhibition [11]: 1.59%
- inhibition [12]: 0.91%
- inhibition [13]: 0.7%
- inhibition [14]: 0.06%
- inhibition [15]: 0.45%
- inhibition [16]: -0.8%
- inhibition [17]: -1.24%
- inhibition [18]: 1.47%
- inhibition [19]: -0.03%
- inhibition [20]: 3.16%

SMILES: c1cnn2ncc(-c3ccnc(Nc4ccc5c(c4)OCCO5)n3)c2c1
- inhibition [1]: -0.46%
- inhibition [2]: 0.87%
- inhibition [3]: 1.21%
- inhibition [4]: 1.8%
- inhibition [5]: 4.5%
- inhibition [6]: 6.82%
- inhibition [7]: 2.97%
- inhibition [8]: 6.51%
- inhibition [9]: 1.67%
- inhibition [10]: 5.63%
- inhibition [11]: 4.84%
- inhibition [12]: 1.74%
- inhibition [13]: 7.09%
- inhibition [14]: 2.47%
- inhibition [15]: 20.4%
- inhibition [16]: 1.95%
- inhibition [17]: 4.36%
- inhibition [18]: 4.51%
- inhibition [19]: 8.26%
- inhibition [20]: 1.93%

SMILES: O=C(Nc1n[nH]c2nc(-c3ccco3)c(Br)cc12)C1CC1
- inhibition [1]: 0.4%
- inhibition [2]: -0.6%
- inhibition [3]: 1.27%
- inhibition [4]: 0.57%
- inhibition [5]: 3.55%
- inhibition [6]: 1.89%
- inhibition [7]: 0.7%
- inhibition [8]: 2.64%
- inhibition [9]: 1.19%
- inhibition [10]: 2.07%
- inhibition [11]: 2%
- inhibition [12]: 1.31%
- inhibition [13]: 2.05%
- inhibition [14]: 0.29%
- inhibition [15]: 0.28%
- inhibition [16]: 1.29%
- inhibition [17]: -0.77%
- inhibition [18]: 3.62%
- inhibition [19]: 2.72%
- inhibition [20]: 0.45%
